Screens from PubChem BioAssay.
Most compounds without a hit are left out; they make up all but 10% or so of the library.
Luciferase inh – Firefly luciferase inhibition profiling of diverse chemical library using quantitative high-throughput screening. Luciferin 4-monooxygenase (Photinus pyralis), P08659. purified P. pyralis luciferase, luminescence, biochemical. Potency, µM (top dose mostly 115 µM), usual class: inhibitors. 76,000 tested, 2.5% active; note: nearly all actives have a fitted effect of over 65% in size
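FLuc 10nM, D-luciferin 10uM, ATP 10uM, Mg acetate 10mM, Tris acetate pH 7.5, Tween/BSA; cpd qHTS; enzyme added last; CCD luminescence.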
3T3 cytotox – Cytotoxic Profiling in NIH 3T3 Cell Line of Diverse Libraries Using Quantitative High-Throughput Screening | AID 1345082, 2018 | Potency, µM (doses to about 96.7 µM), without a hit: at the top dose activity change, negative = cytotoxicity, most hits filed as inhibitors | 94,000 tested, 4.3% active | NIH 3T3 viability, CellTiter-Glo ATP luminescence, 48-72 h; note: nearly all actives have a fitted effect of over 55% in size
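Luminescent ATP readout (CellTiter-Glo, 10 min RT) after 48 or 72 hr compound exposure of NIH 3T3 cells seeded at 400 cells/well in 1536-well format; quantitative HTS.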
GPT2 inh – Primary qHTS assay for inhibitors of Glutamate pyruvate transaminase 2 (GPT2). Recombinant GPT2, coupled pyruvate oxidase/HRP Amplex Red fluorescence. Potency, µM (titrated, usually from 57.7 µM), for the others: at the highest dose activity change, negative = inhibition, actives largely listed as inhibitors. AID 1671188, 2021. 100,000 tested, 0.25% active; note: nearly all actives have a fitted effect of over 60% in size
Target sequence (Q8TD30 whole entry, looked up): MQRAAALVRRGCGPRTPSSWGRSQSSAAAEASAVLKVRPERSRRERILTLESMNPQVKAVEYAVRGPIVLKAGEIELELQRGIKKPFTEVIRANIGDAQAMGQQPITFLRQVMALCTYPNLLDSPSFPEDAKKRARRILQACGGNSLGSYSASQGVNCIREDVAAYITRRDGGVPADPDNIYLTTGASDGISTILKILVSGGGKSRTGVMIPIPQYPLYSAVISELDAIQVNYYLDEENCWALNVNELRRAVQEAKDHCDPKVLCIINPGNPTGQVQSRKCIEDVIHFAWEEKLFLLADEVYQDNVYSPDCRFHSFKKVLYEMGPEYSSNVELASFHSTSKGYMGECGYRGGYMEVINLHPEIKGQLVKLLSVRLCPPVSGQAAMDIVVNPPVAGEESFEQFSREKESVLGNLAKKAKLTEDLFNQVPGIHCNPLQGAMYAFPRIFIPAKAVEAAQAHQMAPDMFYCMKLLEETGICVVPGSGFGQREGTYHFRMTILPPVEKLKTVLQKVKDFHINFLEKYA
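Fluorescence of coupled pyruvate oxidase/HRP/Amplex Red system (50uM Amplex, 30 min, dark) reports pyruvate formed by GPT2. Enzyme reaction: 10ng/uL GPT2, 2mM L-alanine, 250uM a-KG, 30 min room temperature, pH 7.5; 50uM AOA control.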
hNpr1 antagonist – Natriuretic polypeptide receptor (hNpr1) antagonism - Primary qHTS. Potency, µM (doses to about 46.3 µM), without a hit: at the highest dose activity change, negative = inhibition, hits mostly inhibitors. Atrial natriuretic peptide receptor 1 (Homo sapiens), P16066. AID 1347048, 2019. 76,000 tested, 1.6% active. HEK293 hNpr1 GloSensor cGMP, ANP-stimulated luminescence; calls by dose curve; note: nearly all actives have a fitted effect of over 60% in size
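HEK293 cells stably expressing human Npr1 and cGMP GloSensor pGS-40F, loaded 2 h with 2% GloSensor reagent, given compound 30 min at room temperature. Luminescence read before and 20 min after 0.1 nM hNppA.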
HEK293 tox – Cytotoxic Profiling in HEK 293 Cell Line of Diverse Libraries Using Quantitative High-Throughput Screening; HEK 293 viability, ATP luminescence (CellTiter-Glo), 48-72 h; 94,000 tested, 6.6% active; Potency, µM (doses to about 115 µM), for inactives: at the highest dose activity change, negative = cytotoxicity, actives largely listed as inhibitors; note: nearly all actives have a fitted effect of over 60% in size
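HEK 293 cells seeded at 250 cells/well were exposed to compound for 48 or 72 hr at 37 degree Celsius. Viability taken as ATP content by CellTiter-Glo luminescence.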
The depositor's hits bear a star; i = inactive; ? = inconclusive; nt = not tested or not shown; ! = not active in a repeat; [ ] = remark or other dose. Unless noted, calls come from the whole dose curve; as a rule, active = well fitted curve in the direction sought with a large enough effect; inconclusive = small, poorly fitted or top-dose-only effect, or another doubt; inactive = no such curve, though single readings can be large; an effect the other way counts as inactive or inconclusive. % is set by controls: 0 for no effect and ±100 for the full control effect; potency is the fitted concentration of half-maximal effect.

SMILES | Luciferase inh | 3T3 cytotox | GPT2 inh | hNpr1 antagonist | HEK293 tox
CCn1ncc(NC(=O)Cn2ncc3cc(-c4cccc(OC)c4)ccc32)n1 | ? | -67.5% | -1.0% | ? | -56.7%
CCc1[nH]c2c(CNC(=O)CC3C(=O)NCCN3C(C)C)cc(C)cc2c1C (configuration not stated) | i | -21.1% | 2.9% | -5.0% | -10.9%
COc1cccc(CC(=O)N2CCC3(CCC3OC)CC2)c1 (configuration not stated) | nt | -19.2% | -0.2% | nt | 2.2%
CCc1ccc(CNC(=O)c2cc3n(n2)CC(c2ccc(Cl)cc2)OC3)cc1 (configuration not stated) | i | 39.8µM* | 0.1% | ? | ?
O=C(Cc1ccccc1Cl)Nc1cccc(-c2nnc3n2CCCC3)c1 | i | -9.8% | ? | 2.0% | -9.9%
CCC(=O)Nc1ccc(OCC(=O)NCc2ccccc2OC(C)CC)cc1 (configuration not stated) | i | -4.5% | 2.3% | 4.5% | ?
COc1ccc(-c2nc(N3CCOC[C@H]3C)cc3c2CN(C(C)C)C3=O)cc1 | i | 79.4µM* | -2.2%[88.5 µM] | 2.8%[70.6 µM] | 112µM*
CN(C)C(=O)N1CCC(c2nc(CCOc3ccc(F)cc3)no2)C1 (configuration not stated) | nt | ? | i | nt | ?
O=C(NCCc1ccccc1)c1nc2sccn2c1-c1ccc(C(F)(F)F)cc1 | nt | 14.1µM* | i | nt | ?
CN(C)C1CCN(Cc2cc3cc4c(cc3nc2-c2ccc(Cl)cc2)OCO4)C1 (configuration not stated) | 28.2µM* | ? | -17.9% | -11.0% | ?
O=C(O)c1ccc(CN2CC[C@@H](c3ccc4ccccc4c3)[C@H](O)C2)cc1 | i | i | i | -0.2% | 0.0%
Cc1ccc(NC(=O)c2cc3c(N4CCSCC4)nc(C)cn3n2)cc1 | i | ? | i | -3.2% | ?
N#Cc1ccc(CN2CC3(Cc4ccccc4C(=O)N3)C2)cc1 | nt | 35.5µM* | -32.9% | nt | ?
CN1C(=O)c2cccn2CC1CNC(=O)CCc1nc2ccccc2s1 (configuration not stated) | i | -9.0% | -2.4% | -9.4% | 0.0%
O=C(NCc1nnc2c(-c3nc(C4CC4)no3)cccn12)c1nccc2ccccc12 | i | 44.7µM* | -6.6% | -12.6% | ?
CSc1ccc(CNC(=O)c2noc(-c3ccc(F)cc3)n2)cc1 | 28.2µM* | ? | ? | -9.2% | -27.4%
COCCN1Cc2ccc(Nc3ccc(OC)cc3)nc2C(C)(C(=O)NC(C)C)C1 (configuration not stated) | i | ? | i | 6.3%[70.6 µM] | ?
Cc1ncccc1Oc1ncnc(N2CCCCC(N)C2)c1C (configuration not stated) | i | -12.6% | -5.3% | 5.9% | 0.6%
Cc1cc2c(-c3cccc(O)c3)nc(-c3c(C)noc3C)cc2[nH]1 | i | 35.5µM* | 2.2%[88.5 µM] | -22.4%[70.6 µM] | 44.7µM*
CN(C)CC1(O)CCCN(Cc2ccc(-c3ccc(Cl)cc3)o2)C1 (configuration not stated) | i | ? | i | -3.1% | ?
O=c1n(-c2ccc(C(F)(F)F)cc2)nc2n1CCN(Cc1ccc(F)cc1)C2 | i | 39.8µM* | 0.2% | -23.7% | 31.6µM*!
Cn1ncc2c(C(=O)Nc3cccc(C(F)(F)F)c3)cc(-c3ccc(C(F)(F)F)cc3)nc21 | nt | 7.94µM* | nt | nt | 11.2µM*
CCOC(=O)C1CCCN(C(=O)c2cc(-c3cc(Cl)cc(Cl)c3)c3nncn3n2)C1 (configuration not stated) | nt | ? | i | nt | ?
CN1C(=O)C2(CCN(Cc3ccc(F)cc3)C2)c2ccccc21 (configuration not stated) | i | ? | i | 14.4%[70.6 µM] | 70.8µM*
CN1CC(=O)N(C2CCCC2)Cc2c1ncnc2N1CCN(c2ncccn2)CC1 | i | -20.8% | -15.4% | -14.1% | -24.1%
SMILES | Luciferase inh | 3T3 cytotox | GPT2 inh | hNpr1 antagonist | HEK293 tox
Cc1ccccc1CN1Cc2nc(-c3cnn(C)c3)ccc2OCC1=O | i | 31.6µM* | 1.4%[88.5 µM] | 4.5%[70.6 µM] | 100µM*
O=C(NC1CCN(Cc2cccc(-c3cccs3)c2)CC1)c1ccc(Cl)nc1 | nt | ? | -3.5% | nt | ?
Cn1cccc1C(=O)N1CCO[C@@H](COc2ccccn2)[C@@H]1c1ccccc1 | nt | ? | -4.9% | nt | ?
COCCNC(=O)c1nc2c(o1)CCN(Cc1ccc(OC)cc1)CC2 | i | ? | i | -2.3%[70.6 µM] | ?
O=C(c1ccccc1)N1CCCC(C(=O)N2CCC(N3CCOC3=O)CC2)C1 (configuration not stated) | nt | -11.2% | i | nt | 0.3%
CCCS(=O)(=O)N[C@H]1C[C@@H](c2nc(-c3ccc4c(c3)OCO4)no2)N(C)C1 | 44.7µM* | -25.1%[174 µM] | 2.8%[88.5 µM] | 1.5%[70.6 µM] | ?
O=C(Nc1ccc(Cl)cc1)c1nc2c(o1)CCN(Cc1nccs1)CC2 | 22.4µM* | ? | i | 2.24µM* | ?
COc1ccccc1-c1cccc(CN2CCCC(C(=O)N3CCCCC3)C2)c1 (configuration not stated) | nt | ? | i | nt | 79.4µM*
Cc1ccc(NC(=O)c2ccc3c(c2)N(S(C)(=O)=O)CC3)cc1 | 1.26µM* | -18.9% | i | ? | ?
COc1ccc(-c2ccc(C(=O)N(C)CC#N)cc2)nn1 | nt | -12.3%[138 µM] | nt | nt | i
COc1ccc(-c2ccc3onc(C)c3n2)cc1OC | i | 39.8µM* | -1.2%[88.5 µM] | -1.7%[70.6 µM] | ?
O=C(NCc1ccc(F)cc1F)C1CCN(C(=O)c2ncn3c2COC(c2ccccc2)C3)CC1 (configuration not stated) | 35.5µM* | i | i | -10.0% | -1.5%
CC(C)(C)c1ccc(CN2CC3(COCC2=O)CN(c2ccccc2)C3)cc1 | i | 79.4µM* | -3.4%[88.5 µM] | -1.5%[70.6 µM] | ?
